This is part of a sample that, as a whole, favours compounds with a hit. Of some 79,000 tested, about 15% had one in any assay. Active and inactive are the calls of the source. No stated cut-off is given here; in the data, active means growth inhibition above about 70%; inactive means the rest.
Assay: NCI Yeast Anticancer Drug Screen. Data for the bub3 strain (AID 167)
Conditions: S. cerevisiae bub3 mutant strain, at 50.0 µM (retest, dose inferred, filed as 5.0), active compounds read high
Summary of the method: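 Mutant yeast screening strain plus compound; vehicle-treated cultures serve as the 0% inhibition reference.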

With `CC(=O)OC1=CC2=CCC3C(CCC4(C)C(C(C)=O)CCC34)C2(C)CC1` (centres undefined) as the compound, how does the growth inhibition read?
Its growth inhibition is -14% (inactive).

For `CCCC/C=C1/CCC(CN(C)C)C1=O` (centres undefined), which growth inhibition is on record?
Its growth inhibition is 84% (active).

With `CCN1CCC(O)(/C=C/c2ccccc2C)C(C(=O)/C=C/c2ccccc2C)C1` (centres undefined) as the compound, how does the growth inhibition read?
Its growth inhibition is 83% (active).

For `Cc1c(Cl)ccc2c(C(O)CNCc3ccccc3)cc(-c3ccc(Cl)cc3)nc12` (centres undefined), which growth inhibition is on record?
The growth inhibition was 95% (active).

With `COc1ccc(C2CC(c3c(O)ccc4ccccc34)=NN2)cc1OC` (centres undefined) as the compound, how does the growth inhibition read?
The growth inhibition was 96% (active).

Which growth inhibition does the source give for `O=c1[nH]c2c([N+](=O)[O-])cc(Cl)cc2nc1/C=C(\O)c1ccco1` here?
Its growth inhibition is 66% (inactive).

For `NC1c2ccccc2-c2ccc([N+](=O)[O-])cc21` (centres undefined), which growth inhibition is on record?
Its growth inhibition is 3% (inactive).

For `CN(C(=O)c1ccccc1)C1(COC(=O)c2ccccc2)CCCCC1`, which growth inhibition is on record?
The growth inhibition was 28% (inactive).

For `CCOC(=O)Nc1cc2c(cc1Br)-c1ccccc1C2O` (centres undefined), which growth inhibition is on record?
The growth inhibition was 95% (active).

For `O=C(/C=C(/Nc1ccccc1)C(=O)c1ccccc1)c1ccccc1`, which growth inhibition is on record?
The growth inhibition was 33% (inactive).

Which growth inhibition does the source give for `Nc1ccc2[nH]c3ccccc3c2c1` here?
Its growth inhibition is 18% (inactive).

Which growth inhibition does the source give for `Clc1ccc([I+]c2cccs2)cc1` here?
The growth inhibition was 97% (active).

With `CCCCCCC(C)S(=O)(=O)c1ccc(C)cc1` (centres undefined) as the compound, how does the growth inhibition read?
Its growth inhibition is 50% (inactive).

With `COC(=O)/C(=C/C=C(c1ccccc1)c1ccccc1)N(C(C)=O)C(C)=O` as the compound, how does the growth inhibition read?
The growth inhibition was 11% (inactive).

For `Oc1ccc(Cc2cccc(Br)c2)c(O)c1`, which growth inhibition is on record?
Its growth inhibition is 99% (active).

For `O=C(NNc1nc(-c2ccccc2)cs1)C(F)(F)F`, which growth inhibition is on record?
Its growth inhibition is 99% (active).

Which growth inhibition does the source give for `Nc1nc(-c2ccc(Cl)cc2)cs1` here?
The growth inhibition was 90% (active).

Which growth inhibition does the source give for `Cc1cc(C)nc(CCSS(=O)(=O)O)c1` here?
Its growth inhibition is -6% (inactive).

For `CC1(C)OC2C(COC(c3ccccc3)(c3ccccc3)c3ccccc3)OC(n3cnc4c(N)ncnc43)C2O1` (centres undefined), which growth inhibition is on record?
The growth inhibition was 92% (active).
